Laboratory results reported in the supplement of paper PMC8728848.
Only a selection was taken, and the strongest signals are over-represented in it overall.

What was measured:
Test in all cases: glycan array binding signal (z-score within array); higher = stronger binding
Settings in all cases: glycan notation: IUPAC condensed, linker removed
[1] = molecular target: Gal6S(b1-4)GlcNAc6S
Outline: (§1)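 Negative Z-scores can be read as non-binding. The Z-score is calculated within each array and then averaged across arrays of one protein sequence at different concentrations or buffers and across linkers. Arrays, 3228 in all, were curated from the Consortium for Functional Glycomics database and kept only where the protein sequence was available.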

[2] = molecular target: GalNAc(b1-4)GlcNAc(b1-2)Man(a1-3)[GalNAc(b1-4)GlcNAc(b1-2)Man(a1-6)]Man(b1-4)GlcNAc(b1-4)GlcNAc
Outline: as §1

[3] = molecular target: GlcNAc(a1-4)Gal(b1-3)GlcNAc
Outline: as §1

[4] = molecular target: GlcNAc(a1-4)Gal(b1-4)GlcNAc(b1-3)Gal(b1-4)[Fuc(a1-3)]GlcNAc(b1-3)Gal(b1-4)[Fuc(a1-3)]GlcNAc
Outline: as §1

[5] = molecular target: GlcNAc(b1-2)Man(a1-3)[GlcNAc(b1-4)][GlcNAc(b1-2)Man(a1-6)]Man(b1-4)GlcNAc(b1-4)GlcNAc
Outline: as §1

[6] = molecular target: GlcNAc(b1-3)Gal(b1-4)GlcNAc
Outline: as §1

[7] = molecular target: GlcNAc(b1-3)[GlcNAc(b1-4)][GlcNAc(b1-6)]GlcNAc
Outline: as §1

[8] = molecular target: Kdn(a2-3)Gal(b1-4)GlcNAc
Outline: as §1

[9] = molecular target: Man(a1-2)Man(a1-2)Man(a1-3)Man
Outline: as §1

[10] = molecular target: Man(a1-2)Man(a1-3)[Man(a1-6)]Man(a1-6)[Man(a1-2)Man(a1-3)]Man(b1-4)GlcNAc(b1-4)GlcNAc
Outline: as §1

[11] = molecular target: Man(a1-3)[Man(a1-6)]Man(b1-4)GlcNAc(b1-4)[Fuc(a1-6)]GlcNAc
Outline: as §1

[12] = molecular target: Neu5Ac(a2-3)Gal(b1-4)GlcNAc(b1-2)Man
Outline: as §1

[13] = molecular target: Neu5Ac(a2-3)Gal(b1-4)GlcNAc(b1-3)Gal
Outline: as §1

[14] = molecular target: Neu5Ac(a2-3)Gal(b1-4)GlcNAc(b1-3)Gal(b1-4)GlcNAc(b1-3)GalNAc
Outline: as §1

[15] = molecular target: Neu5Ac(a2-3)Gal(b1-4)GlcNAc(b1-3)Gal(b1-4)GlcNAc(b1-6)[Gal(b1-3)]GalNAc
Outline: as §1

[16] = molecular target: Neu5Ac(a2-3)Gal(b1-4)GlcNAc(b1-3)GalNAc
Outline: as §1

[17] = molecular target: Neu5Ac(a2-3)Gal(b1-4)[Fuc(a1-3)]GlcNAc(b1-3)GalNAc
Outline: as §1

[18] = molecular target: Neu5Ac(a2-3)Gal6S(b1-4)[Fuc(a1-3)]GlcNAc
Outline: as §1

[19] = molecular target: Neu5Ac(a2-6)Gal(b1-4)GlcNAc(b1-3)Gal(b1-4)GlcNAc(b1-3)Gal(b1-4)GlcNAc(b1-2)Man(a1-3)[Neu5Ac(a2-6)Gal(b1-4)GlcNAc(b1-3)Gal(b1-4)GlcNAc(b1-3)Gal(b1-4)GlcNAc(b1-2)Man(a1-6)]GalNAc
Outline: as §1

[20] = molecular target: Neu5Ac(a2-6)Gal(b1-4)GlcNAc(b1-6)[Gal(b1-3)]GalNAc
Outline: as §1

[21] = molecular target: Neu5Ac(a2-6)GalNAc(b1-4)GlcNAc
Outline: as §1

[22] = molecular target: Neu5Ac(a2-6)GlcNAc(b1-4)GlcNAc
Outline: as §1

[23] = molecular target: Neu5Ac(a2-6)GlcNAc(b1-4)GlcNAc(b1-4)GlcNAc
Outline: as §1

[24] = molecular target: Neu5Ac(a2-8)Neu5Ac(a2-3)Gal(b1-3)GalNAc(b1-4)[Neu5Ac(a2-8)Neu5Ac(a2-3)]Gal(b1-4)Glc
Outline: as §1

[25] = molecular target: Neu5Gc(a2-3)Gal(b1-4)[Fuc(a1-3)]GlcNAc
Outline: as §1

B1: B1257 (Bifidobacterium sp) (protein)
chain: MKKSIRLVAAIAALAMTAGISACGSSTNGNQAKSDVTAQDVETALTDTSKNVELTVWAYSAKQMEPTVKAFEKKYPHIKINFVNTGAAGDHFTKFQNVVQAQKDIPDVVQMGANKFQQFAVSGALLNFANDSIEKAWSKLYTKTAWAQVHYAGGLYGAPQDATPLANYVRKDILDEHNLQVPESWEDIYNEGIKLHKEDSNKYMGILGSDISFFTNLYRSVGARLWKVNSVDDVELTMNSGKAKEFTEFLQKCLKDGVLEGGTVFTDEFNRSINDGRYATFINENWMGNTYKEQNPSLKGKMVVAAPPSWKGQPYQSSSVGSMMSVSAACPKEKQAAALAFINWLDSDKDAIQSWQDTNNGNFFMAASVYQDDENQRNKKETDGYYANDDVNAVYFDSMDKVNTDWEYLPFMSQVEVVFNDVIVPQMNENGDLVGAMAKAQQELKTYAKDNGFKVTTDAD
Q: What does the source list for B1?
A: glycan array binding signal (z-score) [1]: -0.133; glycan array binding signal (z-score) [2]: 1.83; glycan array binding signal (z-score) [3]: -0.103; glycan array binding signal (z-score) [4]: 0.11; glycan array binding signal (z-score) [5]: 0.002; glycan array binding signal (z-score) [6]: -0.138; glycan array binding signal (z-score) [7]: -0.13; glycan array binding signal (z-score) [8]: -0.061; glycan array binding signal (z-score) [9]: -0.128; glycan array binding signal (z-score) [10]: -0.161; glycan array binding signal (z-score) [11]: -0.128; glycan array binding signal (z-score) [12]: 0.015; glycan array binding signal (z-score) [13]: -0.111; glycan array binding signal (z-score) [14]: -0.094; glycan array binding signal (z-score) [15]: -0.087; glycan array binding signal (z-score) [16]: 0.727; glycan array binding signal (z-score) [17]: 0.158; glycan array binding signal (z-score) [18]: -0.194; glycan array binding signal (z-score) [19]: 0.344; glycan array binding signal (z-score) [20]: -0.046; glycan array binding signal (z-score) [21]: -0.178; glycan array binding signal (z-score) [22]: -0.027; glycan array binding signal (z-score) [23]: -0.081; glycan array binding signal (z-score) [24]: -0.004; glycan array binding signal (z-score) [25]: -0.012
